The results in this text go back to PubChem BioAssay AID1572 (National Center for Advancing Translational Sciences (NCATS), 2009).

The structures appear in SMILES notation. Records with an inconclusive call do not appear. Values without a mark were called inactive. The source made the active and inactive calls. Calls follow the shape of the dose curve; as a rule, active = well fitted curve in either direction with a large enough effect; inconclusive = small, poorly fitted or top-dose-only effect; inactive = flat fitted curve, though single readings scatter.

This experiment in a line: Total Fluorescence Confirmation Counterscreen for Inhibitors of the Interaction of Thyroid Hormone Receptor and Steroid Receptor Coregulator 2. The note with it: Texas Red total fluorescence, TRbeta/SRC2 FP artifact counterscreen; series mostly up to 92.2 µM; total fluorescence change, both ways: at the top concentration. An excerpt:
NIH Molecular Libraries Probe Production Network [MLPCN] NIH Chemical Genomics Center [NCGC] MLPCN Grant: DK058080 Assay Provider: R. Kip Guy, St. Jude Children's Research Hospital NCGC Assay Overview: Thyroid receptor (TR) regulates many homeostatic processes including basal metabolism, cardiovascular function, body weight, and lipid trafficking. TR modulators are potential therapeutics for obesity and hyperlipidemias but current thyroid analogs have undesirable side effects, particularly cardiac stimulation. To identify inhibitors that specifically prevent the interaction of TR with the steroid receptor coregulator 2 (SRC2), a fluorescence polarization assay was screened. This assay detects interaction of the ligand-binding domain of human TRbeta with a Texas Red labeled SRC2 peptide, corresponding to a 20 amino acid region of the nuclear receptor interaction domain (Arnold et al., 2006). Total fluorescence (555 nm excitation and 632 nm emission) was measured to identify potential fluorescent and light absorbing compounds. Such compounds may be artifacts that interfere with the fluorescence polarization assay. This assay is a confirmation assay for AID 1479. Arnold, L. A.; Estebanez-Perpina, E.; Togashi, M.; Shelat, A.; Ocasio, C. A.; McReynolds, A. C.; Nguyen, P.; Baxter, J. D.; Fletterick, R. J.; Webb, P.; Guy, R. K. A high-throughput screening method to identify small molecule inhibitors of thyroid hormone receptor coactivator binding. Sci STKE 2006, p 13.
NCGC Assay Protocol Summary: For screening, 5 uL/well 0.6 uM TRbeta and 20 nM SRC2 Texas Red in protein buffer (20mM Tris hydrochloride, 100mM NaCl, 10% glycerol, 1mM EDTA, 0.01% NP-40, 1mM DTT, 1uM T3 and 5% DMSO) was dispensed into black solid 1536-well plates (Grenier) using a solenoid-based dispenser. Following transfer of 23 nL compound or DMSO vehicle by a pin tool, the plates were centrifuged 15 s at 1000 RPM and incubated 5 hr at ambient temperature. The plates were read by an Envision (Perkin Elmer) to detect fluorescence polarization of SRC2 Texas Red (555 nm excitation and 632 nm emission). Data were normalized to unbound (all components except TRbeta) and bound SRC2 Texas Red controls. Total fluorescence (TF) was calculated as follows: TF = S + 2P where S and P are fluorescence readings in the parallel and perpendicular channels, respectively. In this assay, we provide % activity data for each concentration as well as potencies for the active compounds.
For orientation: Counterscreens check selectivity or assay interference.
For the molecule `O=C(O)C1C2C=CC(O2)C1C(=O)Nc1ccc(S(=O)(=O)N2CCc3ccccc32)cc1` (stereo not given), the “total fluorescence change, both ways” value is 9.53%.

As for `COC(=O)c1ccccc1-c1ccc(C(c2c(C)[nH][nH]c2=O)c2c(C)[nH][nH]c2=O)o1`, the “total fluorescence change, both ways” value is 4.88%.

In the case of `Cc1nnc(SCC(=O)Nc2ccc(N(C)C)cc2)[nH]c1=O`, the “total fluorescence change, both ways” value was 4.51% [at 184 µM].

With `COc1cc(NCCCC(C)N)c2ncccc2c1` (stereo not given), the “total fluorescence change, both ways” value was 1.79%.

Regarding `Cc1cc2c(NC(=O)Nc3ccccc3)cccc2nn1`, the “total fluorescence change, both ways” value is 7.45%.

As to `Cc1nc2c3cc(F)ccc3n(Cc3ccccc3F)c2s1`, the “total fluorescence change, both ways” value was 0.375%.

Take `CCCc1nc2c(=O)n(C)c(=O)nc-2n(C)n1`: the “total fluorescence change, both ways” value is 4.23%.

Regarding `O=c1[nH]c(Nc2ccccc2)cc2ccccc12`, the “total fluorescence change, both ways” value was 5.66%.

With `CN(C)c1cc(Cl)c2nonc2c1N`, the “total fluorescence change, both ways” value was 1.14%.

On to `CN1CCc2ccc3c4c2[C@]1(C)Cc1cccc(c1-4)OCO3`, for which the Potency was 100 µM [fluorescent] (active).

Regarding `Cc1ccc(-c2nc(S(=O)(=O)c3ccc(F)cc3)c(SCC(=O)NCC3CCCO3)o2)cc1` (stereo not given), the “total fluorescence change, both ways” value was -10.4%.

For the molecule `O=C(O)[C@H]1CN(CCCP(=O)(O)O)CCN1`, the “total fluorescence change, both ways” value was -7.22% [at 184 µM].

Consider `CC1(C)CC(=O)C(N=Nc2cccc(S(=O)(=O)N3CCOCC3)c2)=C(O)C1`, for which the “total fluorescence change, both ways” value is -1.25%.

`CCSc1ncc(Cl)c(C(=O)Nc2nc3ccc(OC)cc3s2)n1`: the “total fluorescence change, both ways” value was 5.03% [at 184 µM].

`COc1cc(/C=C(\C#N)C(=O)NCC2CCCO2)ccc1OCCC(C)C` (stereo not given): the “total fluorescence change, both ways” value was 4.15%.

For the molecule `Cc1nc2ccccc2n2c(O)c(CC(=O)O)cc12`, the Potency is 31.6 µM [fluorescent] (active).

As for `COc1ccc2ccc3c(c2c1)N=CC1(O3)N(C)c2ccccc2C1(C)C` (stereo not given), the “total fluorescence change, both ways” value was 2.19%.

In the case of `CCC(CNc1cc(OC)cc2cccnc12)NC1CCCCC1` (stereo not given), the “total fluorescence change, both ways” value was 26.9%.

For the molecule `COc1ccc(C(=O)/C=C/Nc2ccc(S(=O)(=O)Nc3ncccn3)cc2)cc1`, the “total fluorescence change, both ways” value was 8.18%.

Consider `Cc1ccc2c(CC(=O)Nc3c(C(=O)c4ccc(F)cc4)oc4ccccc34)coc2c1C`, for which the “total fluorescence change, both ways” value was 4.74% [at 184 µM].

With `Cc1cccc(S(=O)(=O)c2cn(Cc3ccccc3)c3cc(N4CCC(C)CC4)c(F)cc3c2=O)c1`, the “total fluorescence change, both ways” value was 5.69% [at 184 µM].

Turning to `C=CCNC(=O)/C(C#N)=C/c1c(C)nn(-c2ccc(Cl)cc2)c1Cl`, the “total fluorescence change, both ways” value was 4.25%.

Turning to `Cn1c(-c2ccc(=O)[nH]c2)nc2ccccc21`, the “total fluorescence change, both ways” value was 5.74%.

`CC(NC(=O)Nc1ccc(O)cc1)(C(F)(F)F)C(F)(F)F`: the “total fluorescence change, both ways” value is -1.5%.

For `O=C(O)/C=C/C(=O)Nc1ccc(SC(F)(F)C(F)(F)C(F)(F)F)cc1`, the “total fluorescence change, both ways” value was 6.28%.

As to `Cc1ccc(OC(=S)Nc2ccc(O)cc2)cc1`, the “total fluorescence change, both ways” value was -1.98%.

`C/C(=C\C(=O)c1ccccc1)Nc1ccc(O)cc1`: the “total fluorescence change, both ways” value is 0.528%.

Regarding `Cc1[nH][nH]c(=O)c1C(c1ccc(-c2ccccc2C(=O)O)o1)c1c(C)[nH][nH]c1=O`, the “total fluorescence change, both ways” value is -3.55%.

With `Cc1cc(C)cc(OCC(=O)NCCc2nc3ccccc3[nH]2)c1`, the “total fluorescence change, both ways” value was 6.66% [at 184 µM].

Regarding `CN1N=C(C(C)(C)C)CC1=O`, the “total fluorescence change, both ways” value was 1.82%.

Turning to `Cn1c(CCN2CCCCC2)nc2cc(NS(=O)(=O)c3ccc(Cl)cc3)ccc21`, the “total fluorescence change, both ways” value is 5.61%.

For `CN(CCO)c1nc(N)c2c(N)nc3c(c2c1C#N)CC(=O)N3C1CCCC1`, the “total fluorescence change, both ways” value was -1.92%.

As to `Cc1c(C#N)c(O)n(CCO)c(=O)c1N=Nc1ccc2c(c1)COC2=O`, the “total fluorescence change, both ways” value is -2.59%.

Consider `CCN(C(=O)C1CCCN(c2ncnc3onc(-c4ccc(F)cc4)c23)C1)c1ccccc1` (stereo not given), for which the “total fluorescence change, both ways” value was 5.18% [at 184 µM].

For `CCCCOc1ccc(C(=O)CCN2CCOCC2)cc1`, the “total fluorescence change, both ways” value was 8.29%.

Turning to `CCCCOc1ccc(C(=O)CCN2CCCCC2)cc1`, the “total fluorescence change, both ways” value is 6.86%.

With `O=C(/C=C/c1ccco1)NC(=S)Nc1cc(C(F)(F)F)ccc1N1CCOCC1`, the “total fluorescence change, both ways” value is 11%.

For the molecule `Cc1ccccc1Nc1cc2ccccc2c(=O)[nH]1`, the Potency result was “inactive”.

Take `O=c1cc(C23CC4CC(CC(C4)C2)C3)[nH][nH]1`: the “total fluorescence change, both ways” value is -5.37%.

`CC1=NN(Cc2ccccc2)C(=O)C1`: the “total fluorescence change, both ways” value was 4.8%.
